Source: PubChem BioAssay
Hits are enriched below; roughly 11% of the tested compounds scored in any of these assays.
IL-1B inflam inh – blocks inflammasome-driven IL-1 beta release. THP-1 LPS/ATP IL-1B secretion, AlphaLISA, 16 h; hits give low values. activity change, % at 57.5 µM. hit rate 4.7% among 360,000. AID 743279; in the data active = activity change below about -50%; inconclusive = mostly about -30% to -49%; note: % is set by controls: 0 for no effect and ±100 for the full control effect
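Secreted IL-1B measured by AlphaLISA bead assay after 16 h compound exposure of THP-1 cells; compounds (final up to 57.5 uM) added 1 h before LPS (250 ng/mL) and ATP (1.25 mM) stimulation; lower signal means less secretion.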
Gal4-VP16 FLuc – inhibits Gal4-VP16 luciferase reporter, ROR gamma counter-screen; Drosophila S2 Gal4-VP16 UAS-luciferase, luminescence, 20 h; Potency, µM (top dose mostly 53.6 µM), for the others: at the highest dose activity, negative = inhibition, most hits filed as inhibitors; hit rate 3.5% among 310,000;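 note: Gal4-VP16 expression switched on by copper sulfate through the metallothionein promoter; potency is the fitted concentration of half-maximal effect; % is set by controls: 0 for no effect and ±100 for the full control effect; nearly all actives have a fitted effect of over 50% in size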
RORg inh – ROR gamma (mouse) transcription inhibition; AID 2551; Drosophila S2 Gal4-RORgamma UAS-luciferase reporter, 20 h; Potency, µM (titrated, usually from 53.6 µM), for the others: at the top dose activity change, negative = inhibition, usual class: inhibitors; hit rate 5.4% among 310,000; note: potency is the fitted concentration of half-maximal effect; % is set by controls: 0 for no effect and ±100 for the full control effect; nearly all actives have a fitted effect of over 60% in size
Target sequence (P51450 whole entry, looked up, the tested form may be a part): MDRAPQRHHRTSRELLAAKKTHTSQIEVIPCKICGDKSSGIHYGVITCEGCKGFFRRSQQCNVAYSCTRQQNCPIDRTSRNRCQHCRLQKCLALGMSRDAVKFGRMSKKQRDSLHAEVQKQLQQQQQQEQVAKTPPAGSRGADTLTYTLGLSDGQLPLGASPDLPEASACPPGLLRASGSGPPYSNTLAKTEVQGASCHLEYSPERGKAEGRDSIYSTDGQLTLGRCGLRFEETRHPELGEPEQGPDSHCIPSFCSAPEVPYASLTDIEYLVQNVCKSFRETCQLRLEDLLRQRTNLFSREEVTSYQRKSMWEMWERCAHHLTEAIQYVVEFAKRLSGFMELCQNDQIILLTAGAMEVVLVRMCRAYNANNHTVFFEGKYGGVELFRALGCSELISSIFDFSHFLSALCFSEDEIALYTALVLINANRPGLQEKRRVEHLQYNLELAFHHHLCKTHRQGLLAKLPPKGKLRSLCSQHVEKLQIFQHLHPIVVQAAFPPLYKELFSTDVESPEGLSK
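ROR gamma transcriptional activity was tracked as Gal4-UAS luciferase output in stably transfected Drosophila Schneider cells, with compound added 1 hr before 700 uM copper sulfate induction and a 20 hr ambient-temperature incubation.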
MCF10A rerep – DNA re-replication induction in MCF 10a cells; hit rate 2.9% among 350,000; AID 624296; Potency, µM (doses to about 46.1 µM), without a hit: at the highest dose activity, positive = re-replication, actives largely listed as activators; MCF 10A DNA re-replication, Hoechst nuclear intensity, 48 h; note: potency is the fitted concentration of half-maximal effect; % of control where 0% means no effect; nearly all actives have a fitted effect of over 50% in size
SW480 rerep – DNA re-replication induction in SW480 cells; SW480 DNA re-replication, Hoechst DNA content imaging, 48 h; Potency, µM (top dose mostly 46.1 µM), for inactives: top-dose re-replication activation, most hits filed as activators; hit rate 1.8% among 340,000; note: potency is the fitted concentration of half-maximal effect; % of control where 0% means no effect; nearly all actives have a fitted effect of over 55% in size
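Treated cells incubate 48 hr (37 C, 5% CO2), are stained 40 min with Hoechst, and nuclear fluorescence is enumerated; a rise in nuclei with high DNA signal marks re-replication.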
The depositor's hits bear a star; ? = inconclusive; . = not tested or not shown; [ ] = dose if it differs, or a comment. Unless noted, calls come from the whole dose curve; as a rule, active = well fitted curve in the direction sought with a large enough effect; inconclusive = small, poorly fitted or top-dose-only effect, or another doubt; inactive = no such curve, though single readings can be large; an effect the other way counts as inactive or inconclusive.

SMILES | IL-1B inflam inh | Gal4-VP16 FLuc | RORg inh | MCF10A rerep | SW480 rerep
Cc1cc(Cl)ccc1NC(=S)NCc1cccs1 | 0 | 8.9µM* | 4µM* | 29% | 1%[9.22 µM]
COc1ccccc1CN1CC(C(=O)NCCCc2ccc(F)cc2)CCC1=O (stereo unspecified) | 0 | 2% | ? | 1% | -5%
O=C(O)C1OC1(c1ccccc1Cl)c1ccccc1Cl (stereo unspecified) | -14 | . | . | 2% | -3%
CCOC(=O)c1c2ccccc2[n+]([O-])n1[C@@H](C)C(N)=O | 27 | . | . | -4% | -6%
CC(=O)c1c(C)[nH]c(C(=O)OCC(=O)Nc2ccc(Cl)cc2[N+](=O)[O-])c1C | 28 | 5µM* | ? | 4% | -11%
C=Cc1ccc(CC2(C)C(=O)Nc3ccc(Cl)cc32)cc1 (stereo unspecified) | 15 | . | . | . | .
COc1ccc(NC(=O)CN(C)C(=O)c2ccc3ccccc3n2)cc1 | 8 | . | . | -1% | 19%
C[C@@]12C(=O)OC(=O)[C@]1(C)[C@H]1CC[C@@H]2O1 | . | 5µM* | -13%[2.98 µM] | ? | 2%[20.6 µM]
Cc1cccc(-c2cnn(-c3ccccc3)c2N)c1 | 35 | 3% | -3% | 4% | 18µM*
O=[N+]([O-])c1ccc(/C=N\NS(=O)(=O)c2ccc(F)cc2)o1 | -29 | 14µM* | ? | ? | ?
COc1cccc(Nc2ncc3ncc(=O)n(C[C@H]4CCCO4)c3n2)c1 | . | 11µM* | -33% | . | .
Nc1[nH]c(N=NC(=O)c2ccc(F)cc2)c2ccccc12 | 0 | 14µM* | 3.5µM* | -55% | -60%
COc1cc(C(=O)NCCC(=O)NCc2c(F)cc(F)cc2F)cc(OC)c1OC | 2 | 2% | -10% | 10% | -20%
Cc1ccc(S(=O)(=O)NCCNc2ccc(Br)c(C)c2)cc1 | 6 | . | . | 13% | 0%
COc1cccc(/C=C2\SC(=S)N(CCC(=O)NC3C=CS(=O)(=O)C3)C2=O)c1 (stereo unspecified) | -67* | 0% | -23% | ? | ?
Cc1c2c(nc3ccccc13)CCC(C)C2 (stereo unspecified) | 6 | -23% | 11µM* | -25% | -63%
Cc1[nH]n(S(=O)(=O)Cc2ccccc2)c(=O)c1N=Nc1ccccc1Cl | 53 | -7% | -2% | 2% | -4%
CC(=O)n1c(-c2ccccc2)c(CO)c2ccccc21 | 26 | 0% | 18% | 1% | 0%
CC(C)(C)NC(=O)C(c1ccc(O)cc1)N(Cc1ccc2c(c1)OCO2)C(=O)CCl (stereo unspecified) | 11 | . | . | . | .
COc1cc2c(C#N)c(N3CCN(c4ccccc4OC)CC3)nc(N)c2c(N)n1 | -28 | 0% | -19% | 10µM* | ?
COc1ccc2[nH]c(C(=O)N/N=C/c3ccc(OC)c(O)c3)cc2c1 | -27 | 0% | 35% | 2.1µM* | 12µM*
COc1ccccc1C(=O)NC(CCSC)C(=O)NCc1ccncc1 (stereo unspecified) | 6 | . | . | 0% | -2%
COc1ccc(C2=Nn3c(nnc3-c3cc(OC)ccc3OC)SC2)cc1 | . | -3% | 11% | . | .
CCN(CC)CCN1c2ccccc2Sc2ccccc21 | 0 | -1% | -29% | 0% | -3%
CC(C)(C)NC(=O)NCCc1ccccc1 | 10 | -22% | -36% | 0% | -3%
SMILES | IL-1B inflam inh | Gal4-VP16 FLuc | RORg inh | MCF10A rerep | SW480 rerep
O=C(COC(=O)c1ccc(-c2nnc(-c3ccccc3)o2)cc1)c1ccccc1 | 35 | -7% | 1% | ? | 16µM*
Cc1cc(N2CCC(C(=O)Nc3ccc(F)cc3)CC2)nc(-c2ccccc2)n1 | -53* | -5% | ? | ? | -3%
Oc1cccnc1SCc1ccccc1 | 38 | . | . | -2% | -2%
COc1ccc(C#Cc2c(-c3ccccc3)n(-c3ccccc3)c3ccc(CO)cc23)cc1 | 0 | . | . | 21µM* | ?
COc1cc(C(=O)NCC(c2cccs2)N2CCOCC2)cc(Br)c1OCc1ccccc1 (stereo unspecified) | -8 | . | . | ? | 26%
CCc1ccc(S(=O)(=O)/N=C2/C=C(Sc3ncn[nH]3)C(=O)c3ccccc32)cc1 | -99* | 6.3µM* | 13µM* | 3.3µM* | 4.6µM*
CC(C)(C)NC(=O)C(c1ccncc1)N(CC1CCCO1)C(=O)Cn1nnc(-c2ccc(F)cc2)n1 (stereo unspecified) | 4 | 9% | 13% | 10% | 17%
COC(=O)[C@@H]1C[C@@]2(O)[C@H](O)[C@H](O)[C@H](O)C[C@H]2N1Cc1ccc(N2CCN(C)CC2)cc1 | . | 4% | 13% | . | .
COc1ccc(OC)c(Nc2ncnc3sc(-c4ccccc4)cc23)c1 | 28 | -2% | 15% | 13% | -6%
CCCCn1c(N)c(N(CCC(C)C)C(=O)c2c(CC)noc2C)c(=O)[nH]c1=O | 12 | . | . | . | .
O=[N+]([O-])c1ccc(C[n+]2cc(-c3ccccc3)n3c2CCCCC3)cc1 | -7 | 8% | -3% | 4% | -13%
CN(C)CCCN(C(=O)c1ccc2c(c1)CCCC2)c1nc2ccc(Cl)cc2s1 | -123* | ? | ? | ? | ?
O=C(N/N=C/c1cn(-c2ccccc2)nc1-c1cc2ccccc2o1)c1ccccc1Br | 1 | 5µM* | ? | ? | 3%
C/C(=N\NC(=S)Nc1cccc(C)c1)c1cc2ccccc2o1 | 5 | ? | 2.5µM* | 14µM* | 13%
S=C(NCCc1ccccc1)N1CCN(C23CC4CC(CC(C4)C2)C3)CC1 | -84* | -11% | 18% | 5.8µM* | ?
COc1cccc(C(O)c2ncc(-c3ccccc3Cl)[nH]2)c1 (stereo unspecified) | -17 | . | . | . | .
CC1CC(C)(C)NC(=S)N1CCCC(=O)Nc1ccc2c(c1)OCCO2 (stereo unspecified) | 1 | -12% | 28% | -1% | -12%
Cc1nn(C2CCS(=O)(=O)C2)c(C)c1CN(C)C(=O)c1cccc(Cl)c1 (stereo unspecified) | -12 | . | . | 13% | -17%
NC(=O)N/N=C/c1ccc(-c2ccc([N+](=O)[O-])cc2)o1 | -20 | -20% | -10% | ? | 0%
O=C(Cn1cc(/C=C\[N+](=O)[O-])c2ccccc21)Nc1ccccc1 | -96* | ? | ? | 8.2µM* | ?
CCC(=O)N1CCC1(C)C(=O)Nc1cnc2ccccc2c1 (stereo unspecified) | 3 | . | . | . | .
CCOc1ccc(CCNC(=O)C(O)c2ccccc2)cc1 (stereo unspecified) | 15 | -9% | ? | -1% | 5%
